# Bioassay records deposited in PubChem BioAssay by Broad Institute.
# esBAF inh = Bmi1 luciferase reporter increase in mESCs, primary screen, esBAF inhibitor project, mouse ES cells, Bmi1 luciferase knock-in, single point. 24 h; 100% = twice the neutral-well signal. reporter increase, % at 12.5 µM. 350,000 compounds, 2% hits. AID 602393, 2012; in the data active = activation above about 40%; inconclusive = no clear call, values can overlap the other calls;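 also: 0% = median of the plate's neutral control wells and 100% = double that signal; a rise in the Bmi1 reporter signal indicates esBAF inhibition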
# MITF TRPM1 HTS = activators of MITF-driven TRPM1 promoter reporter, primary screen, cell-based, SK-MEL-5, luciferase, single point. SK-MEL-5 TRPM1-promoter luciferase, 24 h; % of positive control, neutral wells = 0. activation, % at 12.5 µM. 300,000 compounds, 0.75% hits;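 active = mean activation of at least 80% with every replicate also reaching 80%; inconclusive = mean reaches 80% but some replicate falls short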;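 also: 0% = neutral control wells and 100% = parthenolide positive control wells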
# Wnt bcat act = Wnt/beta-catenin pathway activators, primary screen, cell-based, plate reader, single point; Wnt/beta-catenin reporter cell assay, activator; activation, % at 9.35 µM; 300,000 compounds, 1.2% hits; AID 743398, 2014; in the data active = activation above about 30%, passing the limit was not always enough; inconclusive = no clear call, values can overlap the other calls;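 also: 0% = neutral control wells and 100% = positive control wells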
# Glyco luc inh = increase of ERlucT glycosylation luciferase signal, primary screen, N-linked glycosylation inhibitor project, D54 ERlucT cells, luminescence, set 2; D54 ERlucT glycosylation luciferase reporter, 24 h; percent of 100 nM tunicamycin response; 360,000 compounds, 0.23% hits; reporter increase, % at 12.5 µM; AID 588692, 2011;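 active = mean luciferase reporter signal, scaled so untreated is 0 and the glycosylation-blocking control 100, at or above a set limit in every replicate; inconclusive = mean reaches the limit but not every replicate does; inactive = mean below the limit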;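 also: luciferase carries N-glycosylation sites so blocking glycosylation raises the light; 0% = median of neutral control wells and 100% = median of 100 nM tunicamycin wells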
# Vif imaging = HIV Vif self-association inhibitors, primary screen, imaging, HEK293T, single point | inhibition, % at 7.49 µM | HEK293T cells, Vif self-association by quenched fluorescence, 24 h | 340,000 compounds, 0.35% hits; in the data active = inhibition above about 50%, passing the limit was not always enough; inconclusive = no clear call, values can overlap the other calls; inactive = below about 31%
# PvdQ acylase = P. aeruginosa PvdQ acylase inhibitors, primary screen, biochemical, fluorescence, plate reader and imaging, single point; PvdQ acylase [Pseudomonas aeruginosa LESB58]; purified PvdQ acylase; inhibition, % at 10 µM; 340,000 compounds, 0.063% hits; AID 488965, 2010; in the data active = inhibition above about 30%, passing the limit was not always enough; inconclusive = no clear call, values can overlap the other calls;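 also: 0% = vehicle neutral wells and 100% = reference inhibitor wells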
# Starred values were filed as active, the others as inactive; ? = inconclusive; . = no result given. A selection: hits, their analogues and other compounds. The true share with any hit is near 2.9%.
SMILES,esBAF inh,MITF TRPM1 HTS,Wnt bcat act,Glyco luc inh,Vif imaging,PvdQ acylase
COc1ccc(-n2cnc3cc(C(=O)N4CCOCC4)ccc32)cc1,43*,27,5,-2,-9,-17
C[C@@H]1CCCCO[C@H](CN(C)C(=O)c2ccccc2)[C@H](C)CN([C@@H](C)CO)C(=O)c2cc(NC(=O)CCCCCC(=O)Nc3ccccc3N)ccc2O1,-4,.,.,.,.,.
O=c1cc(-c2ccsc2)oc2ccccc12,33,60,19,3,-4,-9
CN(C)CCNC(=S)Nc1ccccc1Cl,2,5,-3,1,65*,-16
C=CCS/C(N)=N\N=C\c1c(O)ccc2ccccc12,?,58,99*,-5,-11,-11
CC(O)C(NS(=O)(=O)c1ccc(Cl)cc1)C(=O)OCCOc1ccc(F)cc1 (stereo not given),-1,.,45*,-3,-9,.
CNC[C@@H]1Oc2ccc(NS(=O)(=O)c3ccc(Cl)cc3)cc2CC(=O)N([C@H](C)CO)C[C@H]1C,-4,.,.,.,.,.
CO[C@H]1CN(C)C(=O)c2cc(NC(=O)C3CC3)ccc2OC[C@H](C)N(C(=O)CN(C)C)C[C@@H]1C,-1,.,.,.,.,.
CCCNC(=O)C[C@H]1CC[C@H]2[C@@H](COc3ccc(NC(=O)Nc4cccc(C)c4)cc3C(=O)N2C)O1,0,.,.,.,.,.
Cc1ccc(C2C3CN(C(C)C)CC=C3C(C#N)=C(N)C2(C#N)C#N)cc1 (stereo not given),0,-14,0,-1,.,-7
CO[C@H]1CN(C)C(=O)c2cc(NS(=O)(=O)Cc3ccccc3)ccc2OC[C@@H](C)NC[C@H]1C,3,.,.,.,.,.
CCOC(=O)c1c(C)[nH]c(N=Nc2ccccc2)c1C,89*,71,.,-2,-19,-6
C[C@H]1CN([C@@H](C)CO)C(=O)c2cccc(NS(=O)(=O)c3cccs3)c2O[C@H]1CN(C)S(=O)(=O)c1ccc(F)cc1,0,.,.,.,.,.
COc1ccc(NC(=O)N(C)C[C@H]2OCCCC[C@@H](C)Oc3ccc(NS(C)(=O)=O)cc3C(=O)N([C@@H](C)CO)C[C@H]2C)cc1,-1,.,.,.,.,.
CC(C)(C)c1cc(C(=O)N/N=C/c2ccco2)n[nH]1,.,50,.,1,62*,-6
Nc1ccc(Cl)c(-c2nc3ncccc3o2)c1,?,38,-4,0,-3,-10
COc1ccc(S(=O)(=O)Nc2ccc3c(c2)[C@@H]2C[C@H](CC(=O)O)O[C@H](CO)[C@@H]2O3)cc1,-7,.,.,.,.,.
C[C@@H]1CN([C@H](C)CO)S(=O)(=O)c2ccc(-c3ccncc3)cc2O[C@@H]1CN(C)CC1CC1,-6,.,.,.,.,.
COc1ccc(/C(N)=N/OC(=O)CSc2ccccc2)cc1OC,?,55,45*,1,.,-18
O=C(/C=C/c1ccccc1)Nc1cccc(C(=O)NCCc2ccccc2)c1,62*,?,11,-6,-2,-10
Cc1ccc(-c2nc(CN(C)Cc3cccc4cnccc34)c(C)o2)s1,.,10,-8,-1,.,51*
O=c1c2ccccc2nc(SCc2nc3ccccc3s2)n1CCCO,36,74,41*,-7,3,2
CCC(=O)Nc1ccc2c(c1)C(=O)N(C)C[C@@H](OC)[C@@H](C)CN(CCc1ccccc1)[C@@H](C)CO2,-4,.,.,.,.,.
O=C(Nc1ccccn1)c1cc2ccccc2o1,-67,-62,.,-22,.,1
Cn1cnc2cc(NC(=O)COc3ccccc3)ccc21,43*,66,12,-4,9,0
SMILES,esBAF inh,MITF TRPM1 HTS,Wnt bcat act,Glyco luc inh,Vif imaging,PvdQ acylase
C[C@H](CO)N1C[C@H](C)[C@@H](CN(C)C(=O)Nc2ccc3c(c2)OCO3)Oc2ccc(NC(=O)Nc3cccc4ccccc34)cc2CC1=O,0,.,.,.,.,.
O=C(Nc1ccc2nc(C3CC3)n(Cc3ccccc3)c(=O)c2c1)C1CC1,67*,115*,24,-3,-19,-14
C[C@@H](NC(=O)C[C@@H]1C=C[C@H](NS(=O)(=O)c2cccc(F)c2)[C@H](CO)O1)c1ccccc1,0,.,.,.,.,.
Cn1nc(C(F)(F)F)c(/C=N/OC(=O)c2ccccc2)c1SCc1ccc(Cl)cc1,5,15,-3,73*,-9,-11
CO[C@H]1CN(C)C(=O)c2cc(NC(C)=O)ccc2OC[C@@H](C)N(CC2CC2)C[C@@H]1C,0,.,.,.,.,.
C[C@H]1CN([C@@H](C)CO)C(=O)c2cccc(NS(=O)(=O)c3cn(C)cn3)c2O[C@@H]1CN(C)C(=O)Nc1ccc2c(c1)OCO2,6,.,.,.,.,.
O=c1c2c(nc3cc(-c4ccc(Br)cc4)[nH]n13)CCCC2,26,109*,14,-4,2,2
O=C(Nc1ccc(Cc2ccc(NC(=O)Nc3cccnc3)cc2)cc1)Nc1cccnc1,56*,.,-2,-1,-5,.
Cc1cccc(-c2nc(-c3ccncc3)no2)c1,-2,24,13,-10,3,-16
COc1ccc(C(=O)O/N=C(\N)c2ccccc2)cc1OC,?,49,56*,1,-9,-4
C#CCN1C(=O)S/C(=C/c2cc(C)n(CC)c2C)C1=O,.,67,.,-8,-12,-4
COc1ccc(-c2nnc(NC(=O)c3ccco3)s2)cc1,16,32,13,-2,3,-22
CC(C)Cc1nnc(NC(=O)Nc2ccccc2)s1,53*,96*,38*,-3,-1,9
CCOC(=O)c1sc(NC(=O)Cc2ccc(F)cc2)nc1C,.,-3,0,3,1,-13
COc1ccc(S(=O)(=O)Nc2ccc3c(c2)C(=O)N([C@H](C)CO)C[C@@H](C)[C@@H](CN(C)C(=O)c2ccncc2)OCCCC[C@@H](C)O3)cc1,4,.,.,.,.,.
COc1cccc(-c2ccc3c(c2)[C@H]2[C@H](CCN2Cc2ccccc2OC)[C@H](CO)N3)c1,-3,.,.,.,.,.
CCCCNC(=O)c1cc(-c2ccc(OC)cc2)on1,24,81*,.,-3,26,-10
Cc1ccc(C(=O)Nc2cccnc2)cc1C,46*,.,1,0,4,.
CCCNC(=O)c1oc2ccc3c(c2c1C)C=CC(C)(C)O3,56*,105*,38*,0,3,4
CCOc1ccc(C=NNc2ccc(S(=O)(=O)Nc3ccccc3C(=O)O)cc2[N+](=O)[O-])cc1,-6,-8,37*,-3,-4,1
C=CCN1C2CCCC1CC(NC(=S)Nc1ccc(Cl)cc1)C2 (stereo not given),.,15,39*,-2,-1,-14
O=C(NC(=S)NCC1CCCO1)c1ccc(Cl)cc1 (stereo not given),.,88*,2,1,1,-11
